Assay outcomes deposited in PubChem by several laboratories.
Rows were chosen to be rich in hits. Some 2.1% of all compounds tested hit in one or more screens of this group.
Arbovirus inh: antivirals against arbovirus infection, primary screen, cell-based, full library, 10K replicate subset; arbovirus infection cell-based antiviral screen; inhibition, % at 10 µM; 200,000 compounds, 0.37% hits; in the data active = inhibition above about 30%
HMGR II inh: inhibitors of E. faecalis class II HMGR, primary screen, biochemical, Enterococcus faecalis | HMG-CoA reductase (Enterococcus faecalis, mvaE) | purified E. faecalis HMGR, NADPH absorbance 340 nm kinetic | inhibition, % at 10 µM | 190,000 compounds, 0.41% hits | AID 1066, 2008;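 active = inhibition above a set limit, the median over all tested compounds plus 3 SD, cut at about 9.5% in these data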;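 also: enzyme runs in reverse so mevalonate oxidation gives rising NADPH absorbance; 0% = complete reaction with DMSO and 100% = background rate lacking mevalonate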
HSV augment: enhancers of HSV replication in host cells, fold increase, host cell viability | HSV replication augmentation in cells | maximum fold increase | 220,000 compounds, 0.005% hits | AID 1956, 2009; in the data active = maximum fold increase above about 1.5; tested in PC3 cells
m-calpain inh: inhibitors of pig calpain II, primary screen, biochemical, fluorogenic peptide substrate, 1536-well; purified calpain II, 30 min; inhibition, % at 16 µM; 220,000 compounds, 0.37% hits;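 active = inhibition above about 50%, limit read from the data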
ROMK primary: ROMK potassium channel modulators, primary screen, cell-based, thallium flux, MLSMR library | ATP-sensitive inward rectifier potassium channel 1 (Homo sapiens), P48048 | 130,000 compounds, 2% hits | Tet-inducible ROMK, thallium flux fluorescence; actives lie on both sides | B-score at 10 µM;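 active = signal ratio slope over the read window, or its plate-corrected B-score, at least 3 SD from the plate mean, either direction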;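 also: B-score of the F/F0 ratio slope over 7 to 12 s after thallium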
Target sequence (P48048 whole entry, looked up): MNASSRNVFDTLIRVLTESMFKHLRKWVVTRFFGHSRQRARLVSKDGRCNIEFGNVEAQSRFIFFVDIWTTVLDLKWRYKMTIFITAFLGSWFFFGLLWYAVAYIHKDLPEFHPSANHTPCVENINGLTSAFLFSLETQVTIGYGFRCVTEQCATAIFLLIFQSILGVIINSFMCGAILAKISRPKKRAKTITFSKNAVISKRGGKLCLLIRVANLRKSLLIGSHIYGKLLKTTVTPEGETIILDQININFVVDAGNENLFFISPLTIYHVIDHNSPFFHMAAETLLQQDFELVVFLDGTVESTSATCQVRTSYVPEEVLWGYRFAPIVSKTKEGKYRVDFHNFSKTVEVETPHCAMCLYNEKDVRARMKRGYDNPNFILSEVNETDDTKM
* hit, by the source's call; i = inactive; x = no result given.

SMILES	Arbovirus inh	HMGR II inh	HSV augment	m-calpain inh	ROMK primary
O=C(N/N=C/c1cc([N+](=O)[O-])ccc1O)C12CC3CC(CC(C3)C1)C2	-12	13*	i	-25	1.1
OCC1(CCOc2ccccc2)CCN(Cc2nc3ccc(F)cc3[nH]2)CC1	55*	-5	i	-12	-0.86
Cc1ccsc1C1CC(=O)OC2=C1C(=O)CC(C)(C)C2 (configuration not stated)	-1	-9	i	30	0.037
CCOC(=O)c1c(-c2ccc(C)c(C)c2)csc1NC(=O)C1CC=CCC1C(=O)O (configuration not stated)	41*	-1	x	-33	0.15
O=C(COc1ccc(Br)cc1)Nc1ccccc1N1CCCC1	-8	-2	i	-23	0.12
CCn1c(COc2ccc(Cl)cc2)nnc1SC1CCc2ccccc2C1=O (configuration not stated)	-10	0	i	52*	-0.63
CC(C)n1c2ccccc2c2cc([N+](=O)[O-])ccc21	-4	-3	i	-8	0.9
Cn1c(/C(C#N)=N/O)nc2ccccc21	-2	11*	i	-15	0.45
CC1(C)Cc2cccc(OCC(=O)OCC(=O)Nc3cccc(S(N)(=O)=O)c3)c2O1	x	x	i	11	x
CC[n+]1ccc2cc(OC)c(OC)cc2c1Cc1ccc(OC)c(OC)c1	8	-9	i	37	-0.074
CCOc1ccc2nc(NC(=O)Nc3cccs3)sc2c1	36*	4	i	-11	-0.92
C=CCn1c2ccccc2c2nnc(SCN3C(=O)c4ccccc4C3=O)nc21	-2	4	i	39	-0.26
O=C(COC(=O)CC1c2ccccc2CCN1S(=O)(=O)c1ccc(F)cc1)Nc1ccccc1 (configuration not stated)	8	2	i	15	-1.2
O=C(COc1nsnc1N1CCOCC1)N/N=C/c1ccccc1O	-7	-3	i	-94	-0.4
COc1ccc(N2CCN(c3nc(NC(C)(C)C)nc(N4CCCCC4)n3)CC2)cc1	24	-4	i	65*	0.44
CC(C)Sc1nc2c([nH]c3ccccc32)c(=O)n1C	5	-1	i	82*	-0.78
Nc1nn(-c2ccccc2)c(N)c1N=Nc1ccc2c(c1)OCO2	-27	-4	i	0	2.7
COc1ccccc1C(=O)NCC1(c2ccccc2)CCCC1	1	-4	i	3	0.086
Nc1nc(SCc2ccc(Cl)c(Cl)c2)n[nH]1	-16	1	i	-7	-0.83
CCOc1ccc2nc(NC(=O)C3CCN(S(=O)(=O)c4cnc[nH]4)CC3)sc2c1	30*	-5	i	2	x
CCCCOc1ccc(C(=O)NC)cc1	0	-3	i	-18	1.3
COc1ccc(NC(=O)C2CCCN(S(=O)(=O)c3cccc4cccnc34)C2)c(OC)c1 (configuration not stated)	8	1	i	124*	x
CCCc1cc(-c2n[nH]c(=S)n2CC(C)C)cs1	-10	-2	i	50*	-0.67
O=C(Nc1ccc(F)cc1)C1CC(=O)n2cnnc2N1 (configuration not stated)	5	9.7*	i	3	-0.18
COc1cccc(CN=C2Nc3ccccc3CS2)c1	30*	4	i	-7	-0.88
SMILES	Arbovirus inh	HMGR II inh	HSV augment	m-calpain inh	ROMK primary
CC1Cc2ccccc2N1C(=O)CSc1ccccc1 (configuration not stated)	30*	2	i	-4	-1.3
CCOc1ccc2nc(NC(=O)Nc3ccccc3)sc2c1	13	-1	i	12	-0.58
Cc1cc(=O)c2ccc3ccccc3c2[nH]1	12	1	x	-61	0.21
Fc1ccccc1Cc1noc(CN(Cc2ccccn2)CC2CCCO2)n1 (configuration not stated)	2	-2	i	-14	0.13
CC(C)(C)c1csc(Sc2ncccc2[N+](=O)[O-])n1	x	x	i	3	x
NC(=O)CC(NC(=O)Cc1ccc(Cl)cc1)c1ccc(NCc2ccccc2)c([N+](=O)[O-])c1 (configuration not stated)	x	x	i	-25	x
COc1cccc(NC(=O)c2ccc3snnc3c2)c1	-7	17*	i	-5	-0.47
Cc1cc(/C=C2/C(=N)N3C(=NC2=O)SN=C3S(C)(=O)=O)c(C)n1-c1ccc(F)cc1	37*	-1	i	-27	1.9
O=C(c1ccco1)N1CCN(c2ncnc3scc(-c4cccs4)c23)CC1	-3	-9	i	-21	x
